Pf Dd2 growth: inhibitors of Plasmodium falciparum Dd2 growth; P. falciparum Dd2 growth, SYBR Green, 72 h; Potency, µM (series often up to 28.9 µM), without a hit: at the top dose activity, negative = inhibition, most hits filed as inhibitors; 120,000 compounds, 4.3% hits; AID 1347417; active = well fitted inhibition curve with a large enough effect;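 note: plate controls were DMSO vehicle for no effect and reference drug for full effect; nearly all actives have a fitted effect of over 65% in size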
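Infected erythrocytes (Dd2, 0.3% parasitemia, 2.5% hematocrit final) are added to compound in RPMI-1640/Albumax II medium, grown 72 h at 37C in low oxygen, then lysed with saponin/Triton-X containing SYBR Green and read by fluorescence.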
* hit, by the source's call; i = inactive; [ ] = another dose, or the depositor's remark. The full list was thinned out, with hits kept by preference. Potency is the fitted concentration of half-maximal effect.

SMILES | Pf Dd2 growth
Cc1ccc(-c2cc3c(n2-c2ccc(C)cc2)CC(C)(C)CC3=O)cc1 | -25%[5.79 µM]
CCN1CCN(c2cc(C)c3cc(NC(=O)/C=C/c4ccc(C)cc4)ccc3n2)CC1 | 1.1µM*
O=c1[nH]c(C2CCCN(Cc3ccc(Cl)cc3)C2)nc2ccc(F)cc12 (centres undefined) | 8.9µM*
O=C(c1nc(-c2ccc(Cl)cc2)c2ccccn12)N1CCOCC1 | -21%[44.1 µM]
COc1ccc(-c2cc(N3CCC(NC(=O)c4ccc(Cl)cc4)C3)n[nH]2)cc1 (centres undefined) | i
CC(=O)C1=C(c2ccc(Cl)c(Cl)c2)N(C(C)=O)n2c(nnc2-c2ccccc2)S1 | 35%
COC[C@H]1CCCN1[C@@H]1[C@H](O)[C@H](CO)O[C@@H]1CNCc1ccc(F)cc1 | i
CC1(C)[C@H](Cc2cc(CN3CCCCC3)on2)C[C@@H]1NC(=O)c1ccccc1 | -5%[44.1 µM]
O[C@H]1[C@H](NCc2cccc(C(F)(F)F)c2)[C@@H](c2ccc(N3CCOCC3)nc2)C[C@H]1O | i
Cn1cc(S(=O)(=O)c2ccccc2)c(=O)c2cc(F)c(N3CCCCC3)cc21 | 1%
COc1ccc(-c2cnc([C@@H]3COCCN3Cc3ccccc3)[nH]2)cc1 | 10µM*
CCN(CC)S(=O)(=O)c1ccc(C(=O)NCCSc2c(-c3ccc(OC)cc3)[nH]c3ccccc23)cc1 | 7.9µM*
CN1C(=O)CS(=O)(=O)C12CCN(C(=O)c1ccccc1F)CC2 | 23%
Cc1cccc(-c2cc(C(=O)O)c3c(-c4ccc(F)cc4)[nH]nc3n2)c1 | 7.9µM*
CCN(CC)C(=O)c1c(C)sc2ccn(Cc3ccc(F)cc3)c(=O)c12 | i
CN(CC1CCOC1)S(=O)(=O)c1ccc(Cl)cc1 (centres undefined) | 2%[5.79 µM]
COCCOC1CCOC2(CCN(C(=O)Nc3cccc(C)c3)CC2)C1 (centres undefined) | 19%
O=C(Nc1cccc(Cl)c1Cl)c1ccc2c(c1)N(Cc1cccc(Cl)c1)C(=O)c1ccccc1S2=O (centres undefined) | 66%[0.594 µM]
CNC(=O)N1CCC(C2CCN(C(=O)c3ccc(OC)nc3)C2)CC1 (centres undefined) | -19%
Cc1cnc(C(=O)N2C[C@@H](Oc3ccccc3)C[C@H]2C(=O)N2CCCC2)cn1 | i
COc1cc(Cl)c(C)cc1NC(=O)c1ccc2c(Cl)c3c(nc2c1)CCC3 | 16%
Cc1cnc(CC2CCN(C(=O)c3cccnc3)C2)n1C(C)C (centres undefined) | -14%
COc1cccc(-c2cc(-c3c(C)noc3C)c3cncn3c2)c1 | 5.6µM*
CN(c1ncnc2c1c(-c1ccccc1)cn2-c1ccc(F)cc1)C1CCCCC1 | -7%
Cc1cccc(-c2cnc3[nH]cc(CC(N)=O)c3c2)c1 | i
SMILES | Pf Dd2 growth
Cc1ccc(CNC(=O)CCC2CCN(S(=O)(=O)c3ccccc3)CC2)o1 | -5%
Cc1ccc(Cl)cc1NC(=O)N1CC(C(=O)N(C)C)C2(CCOCC2)C1 (centres undefined) | -10%
COCC(=O)N1CCCC(C(=O)NCc2ccc(F)cc2Cl)C1 (centres undefined) | -3%
COC[C@H]1C[C@@H](NCc2nccn2C)[C@H](O)[C@@H]1O | -6%[44.1 µM]
CNC(=O)[C@H]1C[C@H](Oc2ccccc2)CN1C(=O)c1ccc2ccccc2n1 | -22%
CC(=O)c1ccc(N2CC[C@@H](NC(=O)c3cnccn3)[C@H](O)C2)nc1 | i
O=C(CCC1CCN(C(=O)c2ccccc2)CC1)NCCc1ccncc1 | 3%
Cc1cc(Cl)ccc1S(=O)(=O)N1C[C@@H](C(N)=O)[C@H](C2CCN(C)CC2)C1 | -2%
Cc1ccn2c(Nc3ccc(F)cc3)c(-c3ccccn3)nc2c1 | 4.5µM*
CC(C)Cc1cc(CN2CCC(CO)(CN3CCCC3)CC2)[nH]n1 | -4%
O=[N+]([O-])c1ccccc1CN1C[C@H](O)C[C@H]1c1nc(Cc2ccc(F)cc2Cl)no1 | i
O=C(c1cc(COc2c(F)cccc2F)on1)N1CCCCC1CCc1ccccc1 (centres undefined) | -17%
COc1ccc(-c2nn(-c3ccccc3)cc2CN2CCC(C#N)CC2)c(F)c1 | 11µM*
Cc1ccc(C(=O)NC(C(=O)N2CCCC2)C2CCN(C(=O)c3ccc4c(c3)OCO4)CC2)cc1 (centres undefined) | i
COc1cccc(Cn2nnc3c(=O)[nH]c(C4CCCN(C(=O)c5ccc(C)cc5)C4)nc32)c1 (centres undefined) | 10µM*
CS(=O)(=O)N(C1CCOCC1)C1CN(C(=O)COc2ccccc2)C1 | -19%
CCCC1c2nccn2CCCN1C(=O)c1cc(C)no1 (centres undefined) | -7%
Cn1cccc1C(=O)N1C[C@@H](CO)[C@H](c2ccncc2)C1 | i
COc1ccc(Cn2c(C3CCN(C(=O)c4ccccc4OC)CC3)n[nH]c2=O)cc1 | 4%
COc1ccccc1C(=O)N1CCCC2(CNc3ccccc3[S+](=O)([O-])N2)C1 (centres undefined) | i
CCn1cc(S(=O)(=O)c2cc(C)cc(C)c2)c(=O)c2cc(F)c(N3CCCC3)cc21 | i
Cc1ccc(Cn2c(=O)n(CC3CCC(C(=O)N4CCC(C)CC4)CC3)c(=O)c3sccc32)cc1 (centres undefined) | -24%
Cc1cc2nc(-c3cc(NC(=O)c4cc5ccccc5o4)ccc3Cl)oc2cc1C | i
CCc1noc(CC2CCOC3(CCN(S(=O)(=O)c4ccccc4Cl)CC3)C2)n1 (centres undefined) | i
Cc1cccc(NC(=O)C(=O)NCC(c2ccc3c(c2)OCO3)N2CCN(c3ccccc3)CC2)c1 (centres undefined) | -26%

Screening data from PubChem.
